For one assay, the target named is IPO9. As to the kind of experiment: pooled miR-30 sensor sort-seq; sequence = guide strand. As to conditions: shRNA.
Sequence TTGTATTTCGTACTACTGTTGT displayed a sensor-assay potency score (higher = more potent) of -0.494.
Still for that read-out and setting: in the case of TAATCTGTTCTTCAGCAGCCGC it was -1.2.
In the case of TATAGGAGAATGTATCATCATC, the sensor-assay potency score (higher = more potent) is -0.789.
Turning to TTATCGATTCTCTCAACCCATT, the sensor-assay potency score (higher = more potent) was -1.16.
Same read-out and setting: then TTGTCATCTGCATTGATGCCAT, with -0.517; and TTTGTATTTCGTACTACTGTTG, with -0.688.
The same measure, in the same setting: then TTTTTGGCTGACTTAGAGCGGG, with -0.902; and TTTGCTTATCGATTCTCTCAAC, with -1.05; and TTCTAGCTGAGTGTGCACCAGA, with -0.519.
On the same count and under the same terms, in the case of TATTGTTTCAAGATGACTGATG it was -0.429.
TTGCTTTCCATGCTTGCTGTGA registered a sensor-assay potency score (higher = more potent) of -0.476.

A further assay deals with IQCF1. The assay is described as above. The conditions noted are these: shRNA.
In turn, TACCGTATCTTTGTCAGAGAGC displayed a sensor-assay potency score (higher = more potent) of -0.874.
On the same count and under the same terms, then ATCTTTGTCAGAGAGCTTCTTT, with 0.163.
With TTGAGCACCTGGCAATAGCGTC, the sensor-assay potency score (higher = more potent) was -1.02.
The sequence TAGCCTCTGCCTTTGACTCTGC displayed a sensor-assay potency score (higher = more potent) of -0.296.
Still for that read-out and setting: then TTCTTCAGAATCTTGGACAGTA, with 0.482; and TGGAGTTTTAGCCTCTGCCTTT, with -0.954.
On to TTTCTCATTGGCATTGTCCACT, for which the sensor-assay potency score (higher = more potent) was -0.377.
For ATACACTCTGTCACAATGCAAG, the sensor-assay potency score (higher = more potent) was -1.11.
As for TTGGCTGTGACTCTGTACTGGC, the sensor-assay potency score (higher = more potent) is -0.0836.
Take TTTGAGGGTTCCTTCGTCTTTT: the sensor-assay potency score (higher = more potent) was -0.864.
As to TTGATCTTGGTGGCTACCGTAT, the sensor-assay potency score (higher = more potent) is -0.916.
Still for that read-out and setting: then TTGTCCACTGTCTGTGTCTCAA, with -0.831.

A further assay addresses IQCJ. The assay is described as above. As to conditions: shRNA.
TTGAGAGTATGTATGAACCCAG registered a sensor-assay potency score (higher = more potent) of 0.0169.
Regarding TCGCTGAATGATTTTCACCTTT, the sensor-assay potency score (higher = more potent) was -0.759.
TAGAGGATTCTGCAATCTTTTC returned a sensor-assay potency score (higher = more potent) of -1.5.
In turn, TCGGAGAAGGTGTTCATGCTGA yielded a sensor-assay potency score (higher = more potent) of -0.401.
On to TTTTCCATCATTAACTTGTTCT, for which the sensor-assay potency score (higher = more potent) was -0.253.
On the same count and under the same terms, then TTCTCTGAGGAGACAGAGGGTG, with -0.857.
Still for that read-out and setting: then TTCCATCATTAACTTGTTCTAG, with -0.41.
Same read-out and setting: in the case of TCTCTGAGGAGACAGAGGGTGG it was -1.51; in that of ATATTTTCCATCATTAACTTGT, 0.105; in that of TCCATCATTAACTTGTTCTAGA, -0.697.
The sequence TAGAGAAGAATCACCTTCCTTC showed a sensor-assay potency score (higher = more potent) of 0.583.

The target of the next assay is IREB2. Described as above. As to conditions: shRNA.
With TTCATCATCATTTACATCCATG, the sensor-assay potency score (higher = more potent) was -0.574.
The same measure, in the same setting: then TAGTATAACATGTTCTTCCTCT, with 0.5; and TTTAGATACATCGAAGAACTTC, with -0.321; and TTTTCTTCAAAAACCACTCTTG, with -0.106.
The sequence TTATGTGTGAATCTGTGCCGAC yielded a sensor-assay potency score (higher = more potent) of -0.0474.
Sequence TTCGAAACAATTTCACAGCTTT yielded a sensor-assay potency score (higher = more potent) of 1.18.

The values above are taken from the OligoGym collection.
Note: reference of the scale not given here.
